# Data taken from PubChem BioAssay.
# Calls of active or inactive are those of the source.
# How the values were obtained:
# [1] = target: Albumin (Bos taurus) (UniProt P02769); experiment: compounds binding labelled BSA control protein – biochemical, small-molecule microarray, Alexa647 label, 635/667 nm fluorescence, artefact control for SMM control protein annotation, profiling panel (AID 1118); conditions: BSA-A647 binding, fluorescence 635 nm, higher = more signal;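 also: score merges 667 nm emission intensity and signal-to-noise per printed compound spot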
# Albumin (Bos taurus), sequence (P02769 whole entry, looked up): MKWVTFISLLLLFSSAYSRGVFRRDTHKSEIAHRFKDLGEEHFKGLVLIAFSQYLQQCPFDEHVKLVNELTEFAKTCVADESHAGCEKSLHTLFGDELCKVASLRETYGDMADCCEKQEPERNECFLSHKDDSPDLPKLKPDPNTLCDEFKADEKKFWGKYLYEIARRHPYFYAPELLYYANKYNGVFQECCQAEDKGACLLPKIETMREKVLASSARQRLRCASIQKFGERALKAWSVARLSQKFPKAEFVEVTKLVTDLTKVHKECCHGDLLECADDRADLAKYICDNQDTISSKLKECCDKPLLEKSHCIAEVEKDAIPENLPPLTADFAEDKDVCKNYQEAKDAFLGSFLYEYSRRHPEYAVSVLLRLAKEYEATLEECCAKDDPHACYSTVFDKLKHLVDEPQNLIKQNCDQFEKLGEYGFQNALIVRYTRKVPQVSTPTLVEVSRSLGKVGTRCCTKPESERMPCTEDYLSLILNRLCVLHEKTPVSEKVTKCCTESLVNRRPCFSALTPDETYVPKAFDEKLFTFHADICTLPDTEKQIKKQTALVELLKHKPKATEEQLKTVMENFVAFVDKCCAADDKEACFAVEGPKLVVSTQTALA
# [2] = probe aXIP binding to arrayed compounds – biochemical, NeuroSMM set, 635/667 nm fluorescence, primary screen (AID 1119); conditions: small-molecule microarray, higher = more signal, called active from +8 up or from −8 down;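 also: probe is the protein aXip251-270 applied at 1 µg/mL to compound-printed slides; binding of probe to printed compounds measured as 667 nm fluorescence plus signal to noise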
# [3] = probe aNOTCH3 binding on compound microarray – biochemical, small-molecule microarray, 635/667 nm fluorescence, primary screen (AID 1120); conditions: higher = more signal;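 also: probe is a biotin-tagged antibody raised against NOTCH3 rather than NOTCH3 protein; score merges spot fluorescence near 667 nm with spot signal to noise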
# [4] = probe aNOTCH2 binding on compound microarray – biochemical, small-molecule microarray, 635/667 nm fluorescence, primary screen (AID 1121); conditions: higher = more signal;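 also: score merges feature fluorescence read at 667 nm with its signal to noise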
# [5] = target: Carbonic anhydrase 2 (Homo sapiens) (UniProt P00918); experiment: compounds binding carbonic anhydrase 2 – biochemical, small-molecule microarray, Alexa647-labelled CAII, profiling panel (AID 1122); conditions: CAII-A647 binding fluorescence, higher = more signal
# [6] = COS7 lysate on small-molecule microarray, probe aHis, 635 nm (AID 1123); conditions: COS7 cell lysate, fluorescence, higher = more signal;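 also: z-score combines 667nm fluorescence intensity with signal-to-noise per printed compound spot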
# [7] = probe aLAP1 signal on lysate-treated microarray – cell lysate, small-molecule microarray, COS7 lysate, primary screen (AID 1124); conditions: probe aLAP1, fluorescence, higher = more signal;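 also: lysate comes from COS7 cells expressing LAP1 and is applied at 0.3 µg/mL; score merges spot fluorescence near 667 nm with signal-to-noise over triplicate slides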
# [8] = system: Sam68 (KHDRBS1); experiment: compounds binding KHDRBS1 protein – biochemical, small-molecule microarray, 635 nm fluorescence, primary screen (AID 1125); conditions: higher = more signal;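 also: score merges 667 nm channel intensity with signal to noise over triplicate slides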
# [9] = system: Chordin-like protein 2 (CHRDL2); experiment: compounds binding chordin-like 2 – biochemical, small-molecule microarray, 635 nm fluorescence, primary screen (AID 1126); conditions: fluorescence 635 nm, higher = more signal;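 also: printed compound slides probed with Chrdl2 protein at 4 µg/mL for 1 h at 4 C; score merges 667 nm emission intensity with signal to noise over three replicate slides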
# [10] = target: Concanavalin-A (Canavalia ensiformis) (UniProt P02866); experiment: compounds binding concanavalin A lectin – biochemical, small-molecule microarray, Alexa647 label, 635 nm, artefact control for SMM control protein annotation, primary screen (AID 1127); conditions: ConA-A647 binding fluorescence, higher = more signal;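 also: z combines 667 nm emission intensity with signal-to-noise across three replicate slides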
# Concanavalin-A (Canavalia ensiformis), sequence (P02866 whole entry, looked up): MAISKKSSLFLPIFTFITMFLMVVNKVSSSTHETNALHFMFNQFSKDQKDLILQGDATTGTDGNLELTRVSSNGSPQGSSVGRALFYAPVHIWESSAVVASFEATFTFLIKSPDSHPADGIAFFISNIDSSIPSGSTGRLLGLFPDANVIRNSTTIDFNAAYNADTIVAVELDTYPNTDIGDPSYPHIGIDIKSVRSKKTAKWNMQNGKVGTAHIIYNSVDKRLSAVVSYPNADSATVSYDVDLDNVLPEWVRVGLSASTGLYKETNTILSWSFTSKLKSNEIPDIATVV
# [11] = compounds binding Alexa647 anti-His antibody – biochemical, small-molecule microarray, 635 nm fluorescence, artefact control for SMM control protein annotation, primary screen (AID 1128); conditions: higher = more signal;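 also: score merges feature fluorescence with signal-to-noise for each printed compound spot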
# [12] = system: Human papillomavirus type 1a E7 protein (residues 1-88); experiment: HPV1a E7 small-molecule binders, primary screen, biochemical, small-molecule microarray, residues 1-88, 635 nm (AID 1129); conditions: small-molecule microarray binding, fluorescence 635 nm; higher = more signal
# [13] = target: Focal adhesion kinase 1 (Homo sapiens) (UniProt Q05397); experiment: PTK2 protein binding on printed compound slides – biochemical, small-molecule microarray, 635/667 nm fluorescence, BSA, DTT, primary screen (AID 1130); conditions: 635 nm fluorescence, higher = more signal;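 also: composite of spot emission at 667 nm and signal to noise over triplicate slides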
# Focal adhesion kinase 1 (Homo sapiens), sequence (Q05397 whole entry, looked up): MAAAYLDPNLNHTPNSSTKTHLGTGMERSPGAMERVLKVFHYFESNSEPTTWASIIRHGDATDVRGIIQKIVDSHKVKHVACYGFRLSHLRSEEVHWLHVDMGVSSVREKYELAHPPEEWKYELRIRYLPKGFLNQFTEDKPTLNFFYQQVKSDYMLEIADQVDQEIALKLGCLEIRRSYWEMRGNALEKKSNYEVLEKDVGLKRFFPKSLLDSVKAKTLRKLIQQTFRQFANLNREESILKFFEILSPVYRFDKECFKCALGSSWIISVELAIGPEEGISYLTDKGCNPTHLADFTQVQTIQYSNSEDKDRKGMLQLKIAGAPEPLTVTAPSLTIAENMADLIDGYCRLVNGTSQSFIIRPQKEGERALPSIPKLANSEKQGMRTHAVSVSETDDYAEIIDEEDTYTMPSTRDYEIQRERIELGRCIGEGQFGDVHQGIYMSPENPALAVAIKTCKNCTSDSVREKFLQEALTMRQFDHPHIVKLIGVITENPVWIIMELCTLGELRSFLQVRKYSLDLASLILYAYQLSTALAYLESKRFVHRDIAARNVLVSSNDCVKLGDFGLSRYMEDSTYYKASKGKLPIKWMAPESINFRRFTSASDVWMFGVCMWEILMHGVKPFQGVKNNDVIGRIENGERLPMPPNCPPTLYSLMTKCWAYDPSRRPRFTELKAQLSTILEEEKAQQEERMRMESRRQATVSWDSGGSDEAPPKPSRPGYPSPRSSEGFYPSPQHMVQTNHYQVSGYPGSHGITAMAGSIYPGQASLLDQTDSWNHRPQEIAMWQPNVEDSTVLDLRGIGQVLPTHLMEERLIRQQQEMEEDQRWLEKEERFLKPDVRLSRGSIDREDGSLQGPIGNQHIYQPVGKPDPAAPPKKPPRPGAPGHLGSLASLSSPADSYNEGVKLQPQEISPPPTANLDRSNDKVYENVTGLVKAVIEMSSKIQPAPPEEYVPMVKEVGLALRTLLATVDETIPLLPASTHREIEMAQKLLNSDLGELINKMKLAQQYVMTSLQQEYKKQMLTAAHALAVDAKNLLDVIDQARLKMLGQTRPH
# [14] = system: Fibrinogen (Alexa647-labelled); experiment: Alexa647-fibrinogen binding to printed small molecules – biochemical, small-molecule microarray, 635/667 nm fluorescence, artefact control for SMM control-protein annotation, profiling panel (AID 1131); conditions: fibrinogen-A647 binding fluorescence, higher = more signal;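 also: z-score merges 667 nm fluorescence with per-spot signal-to-noise over triplicate slides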
# [15] = target: Follistatin (Homo sapiens) (UniProt P19883); experiment: FST protein binding to printed compounds – biochemical, small-molecule microarray, 635/667 nm fluorescence, primary screen (AID 1132); conditions: 635 nm fluorescence, higher = more signal
# Follistatin (Homo sapiens), sequence (P19883 whole entry, looked up): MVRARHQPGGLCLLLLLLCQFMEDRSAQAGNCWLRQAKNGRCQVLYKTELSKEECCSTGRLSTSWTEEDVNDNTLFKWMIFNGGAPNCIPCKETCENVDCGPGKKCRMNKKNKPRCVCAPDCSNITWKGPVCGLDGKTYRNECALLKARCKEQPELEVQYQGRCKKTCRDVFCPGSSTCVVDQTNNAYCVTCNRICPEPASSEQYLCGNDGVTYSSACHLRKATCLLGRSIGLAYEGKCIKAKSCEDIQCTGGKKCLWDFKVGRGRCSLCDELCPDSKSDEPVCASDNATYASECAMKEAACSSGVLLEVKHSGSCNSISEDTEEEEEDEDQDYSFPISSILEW
# [16] = target: Fibroblast growth factor 2 (Homo sapiens) (UniProt P09038); experiment: basic fibroblast growth factor binding to printed compounds – biochemical, small-molecule microarray, 635/667 nm fluorescence, primary screen (AID 1133); conditions: FGF2, fluorescence 635/667, higher = more signal
# Fibroblast growth factor 2 (Homo sapiens), sequence (P09038 whole entry, looked up): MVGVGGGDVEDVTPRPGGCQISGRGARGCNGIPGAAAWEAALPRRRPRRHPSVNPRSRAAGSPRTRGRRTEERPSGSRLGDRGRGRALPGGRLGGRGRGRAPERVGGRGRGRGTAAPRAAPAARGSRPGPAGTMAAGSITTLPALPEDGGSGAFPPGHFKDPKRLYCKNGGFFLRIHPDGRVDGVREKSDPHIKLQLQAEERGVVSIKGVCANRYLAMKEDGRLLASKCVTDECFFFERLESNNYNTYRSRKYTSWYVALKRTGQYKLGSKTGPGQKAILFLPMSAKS
# [17] = JC-1 mitochondrial potential readout, lung cancer cells – cell-based, A549, JC-1 fluorescence, basal, 24 h, 100 nL, profiling panel (AID 1138); conditions: higher = more signal;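 also: A549 lung adenocarcinoma cells under basal conditions with no added stimulus; test concentration not given here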
# [18] = system: Lefty1; experiment: Lefty1 protein binding to printed compounds – biochemical, small-molecule microarray, 635/667 nm fluorescence, primary screen (AID 1139); conditions: fluorescence 635/667, higher = more signal
# [19] = system: wheat germ agglutinin (Triticum aestivum), Alexa647-labelled; experiment: Alexa647-WGA lectin binding to printed small molecules – biochemical, small-molecule microarray, 635/667 nm fluorescence, artefact control for SMM control-protein annotation, profiling panel (AID 1140); conditions: WGA-A647 binding, 635 nm fluorescence, higher = more signal;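 also: score merges 667 nm feature emission with signal to noise over triplicate slides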
# [20] = target: Luciferin 4-monooxygenase (Photinus pyralis) (UniProt P08659); experiment: inhibition of purified Photinus pyralis luciferase – biochemical, luminescence, purified enzyme, 2006 set, primary screen (AID 1141); conditions: purified firefly luciferase, SteadyGlo luminescence, 30 min; higher = more signal, called active from +8 up or from −8 down;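 also: cell-free assay with purified firefly luciferase at 100 ng per well in PBS; test concentration not given here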
# Luciferin 4-monooxygenase (Photinus pyralis), sequence (P08659 whole entry, looked up): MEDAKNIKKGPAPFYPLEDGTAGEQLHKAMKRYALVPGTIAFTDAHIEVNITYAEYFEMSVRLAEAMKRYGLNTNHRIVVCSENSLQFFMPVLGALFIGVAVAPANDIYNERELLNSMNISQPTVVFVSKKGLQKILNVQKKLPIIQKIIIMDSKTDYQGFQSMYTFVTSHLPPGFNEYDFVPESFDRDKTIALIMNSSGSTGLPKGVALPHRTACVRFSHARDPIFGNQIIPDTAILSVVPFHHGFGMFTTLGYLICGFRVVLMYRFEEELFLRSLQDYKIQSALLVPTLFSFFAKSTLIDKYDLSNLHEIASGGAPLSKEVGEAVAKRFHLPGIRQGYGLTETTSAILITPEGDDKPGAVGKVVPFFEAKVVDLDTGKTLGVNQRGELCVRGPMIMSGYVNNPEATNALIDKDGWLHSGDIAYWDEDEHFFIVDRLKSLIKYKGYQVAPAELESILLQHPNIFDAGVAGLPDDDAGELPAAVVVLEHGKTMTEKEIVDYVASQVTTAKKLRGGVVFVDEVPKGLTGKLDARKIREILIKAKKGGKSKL
Compound,composite z-score [1],composite Z-score [2],composite z-score [3],composite z-score [4],composite z-score [5],composite z-score [6],composite z-score [7],composite z-score [8],composite z-score [9],composite z-score [10],composite z-score [11],composite z-score [12],composite z-score [13],composite z-score [14],composite z-score [15],composite z-score [16],z-score [17],composite z-score [18],composite z-score [19],z-score [20]
CCC1=C2CN(Cc3ccccc3)[C@@H](C(=O)Cc3ccccc3)C2C=CCC1 (stereo not given in full),0.912,-0.496 (inactive),0.0293,-0.149,0.679,1.58,-0.186,0.169,-0.263,0.351,0.797,-0.0353,-0.383,0.666,0.578,0.0052,-1.22,0.352,0.557,0.313 (inactive)
CCOC(=O)C[C@H]1[C@H](OC(=O)c2ccc(C(=O)c3ccccc3)cc2)[C@@H](NC(=O)c2ccc3ccccc3n2)c2cc(OCCCO)ccc2N1C(=O)Cc1ccc(OC)cc1,0.567,-0.201 (inactive),0.0779,-0.153,-0.175,0.759,-0.263,0.627,-0.384,0.93,-0.249,0.656,0.0555,0.692,0.259,0.52,-0.44,0.208,0.207,0.541 (inactive)
O=C1OCCC=C[C@H]2OC34C=CCN(c5ccc6ccccc6c5)C(=O)[C@H]3N(CCCO)C(=O)[C@@H]4C12 (stereo not given in full),-1.39,0.168 (inactive),-0.278,-0.205,-0.303,-0.626,-0.678,-1.82,-2.29,-0.533,-0.581,-2.27,-0.459,-0.51,-1.25,-2.33,-0.446,-1.81,-1.29,-0.244 (inactive)
OCCCC1=CC(c2ccc(CN3CCCC3)cc2)N(Cc2cc3c(cc2Br)OCO3)CC1 (stereo not given),-0.715,-0.888 (inactive),0.0833,-0.0467,0.0435,-0.437,0.597,-0.063,0.901,0.22,0.448,0.049,0.172,0.65,1.07,0.262,0.157,0.695,0.266,0.391 (inactive)
CC1CC/C=C\[C@H]2OC34C=CCN(C(C)(C)C)C(=O)[C@H]3N(CCCCCO)C(=O)[C@@H]4C2C(=O)O1 (stereo not given in full),-0.0891,-0.838 (inactive),-0.219,-0.153,0.887,-0.658,-0.55,-0.883,-1.34,-2.1,-1.24,-1.07,-0.83,-1.65,-0.898,-0.447,-0.227,-0.113,-0.51,0.152 (inactive)
